Measured values from PubChem BioAssay AID2685 (National Center for Advancing Translational Sciences (NCATS), 2010).
In all, about 320,000 compounds went through this assay and about 2,100 (0.66%) were called active. Another 53% or so got no clear call; they are omitted. The call rests on the fitted dose curve; in most records, active means well fitted inhibition curve with a large enough effect in the signal ratio, with a control signal flat (not every such curve was filed as active); inconclusive means small, poorly fitted or top-dose-only effect, or effect the other way, or a change in a side signal; inactive means flat fitted curve, though single readings scatter; the % refers to the signal ratio. For the sample, actives were picked, then their nearest neighbours and some compounds at random.

Assay: qHTS Assay for Lipid Storage Modulators in Drosophila S3 Cells;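 on cell number change: cells counted by Cell Tracker Red CMTPX staining in the red channel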
Details: BODIPY lipid droplet fluorescence, 18-24 h, cells fed with added oleic acid; cell number change: measured here: cell count max response; series mostly up to 46.1 µM
Method in brief: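 Laser-scanning cytometry quantifies lipid droplet accumulation (500–530 nm total intensity; droplet/cell object ratio) in oleic acid-fed (400 uM added) Drosophila S3 cells treated with a concentration series. 20 uM Triacsin C defined 100% inhibition.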
Potency means the concentration at half of the fitted maximal effect.

| SMILES | Potency | cell number change [%] |
| --- | --- | --- |
| NNC(=O)CNC(=O)c1cccc(Br)c1 | inactive |  |
| Cc1ccc(S(=O)(=O)NC(C)c2ccccc2)cc1[N+](=O)[O-] (centres undefined) | inactive | -16.5 |
| COc1ccc(Cl)cc1NS(=O)(=O)c1cccc(C(=O)NCC2(N(C)C)CCCCC2)c1 | 32.6 µM (active) | -25.5 |
| Cc1cc(C)cc(N2CC(C(=O)Nc3cc(C)on3)CC2=O)c1 (centres undefined) | inactive | -8.97 |
| COc1ccc(/C=C2/SC(=S)N(CCC(=O)O)C2=O)cc1 | inactive | -16.6 |
| N#CC1(NC(=O)COc2ccccc2[N+](=O)[O-])CCCCC1 | inactive |  |
| NC(=O)c1ccc(NC(=O)COC(=O)/C=C/c2ccc3c(c2)OCO3)cc1 | inactive | 9.72 |
| CCC1C(=O)N=C(SCC(=O)Nc2ccccc2)NC1=O (centres undefined) | inactive | 7.84 |
| CC(=O)C1=C(O)C(=O)N(c2ccc(S(N)(=O)=O)cc2)C1c1cccc([N+](=O)[O-])c1 (centres undefined) | inactive | 5.32 |
| Cc1cccc(CS(=O)(=O)c2ncc(Cl)c(C(=O)Nc3c(C)cccc3C)n2)c1 | inactive | 14.9 |
| COC(=O)CC1NCCNC1=O (centres undefined) | 0.0326 µM (active) | -8.44 |
| O=C(Nc1ccc(C2CC2(Cl)Cl)cc1)c1ccccc1Br (centres undefined) | inactive | 13.5 |
| COc1ccc(CC(=O)Nc2nc(-c3ccc(F)c(F)c3)cs2)cc1OC | 6.51 µM (active) | 21 |
| CCN(CC)c1nc(N)nc(NS(=O)(=O)c2ccc(Cl)cc2)n1 | inactive | 7.29 |
| CCOC(=O)C1CCCN(CCC(=O)Nc2ccc(C)c(C)c2)C1 (centres undefined) | inactive | 17 |
| COCCn1nnnc1SCC(=O)N1CCCCC1 | inactive | 6.22 |
| Nc1nc(COc2ccc(F)cc2Cl)nc(N2CCCCC2)n1 | inactive |  |
| Cc1ccc(C)c(Cn2c3ccccc3c3cnn(CC(=O)NCc4ccccn4)c(=O)c32)c1 | inactive | 21.8 |
| CS(=O)(=O)N1CCC(C(=O)Nc2ccc(Cl)c(C(F)(F)F)c2)CC1 | inactive | -15.8 |
| O=C(CCCn1c(=O)c2sccc2n(CC(=O)NCC2CCCO2)c1=O)NCc1ccco1 (centres undefined) | inactive | 3.33 |
| COc1ccc(S(=O)(=O)NC2CCCC2)cc1Cl | inactive |  |
| COc1ccc(OC)c(NC(=O)c2cc(-c3ccc(C)cc3O)n[nH]2)c1 | inactive | 2.51 |
| COc1ccc(OC)c(N(CC(=O)Nc2ccc(NC(C)=O)cc2)S(C)(=O)=O)c1 | inactive | 18.4 |
| O=C(O)C1CCCN1C(=O)Nc1ccc(F)cc1 (centres undefined) | 6.51 µM (active) | 1.35 |

| SMILES | Potency | cell number change [%] |
| --- | --- | --- |
| Cc1cc(=O)oc2c(C)c(OC(C)C(=O)N3CC[C@@]4(O)CCCC[C@H]4C3)ccc12 (some centres undefined) | 0.731 µM (active) | -0.971 |
| Cc1ccccc1NC(=O)Cc1nnc(N)s1 | inactive | -0.0956 |
| Cc1c(Br)cc(C(=O)NC2CCCCC2)c(C)c1C | inactive | -1.86 |
| CC(CNC(=O)c1cc(Cl)ccc1[N+](=O)[O-])NC(=O)c1cc(Cl)ccc1[N+](=O)[O-] (centres undefined) | inactive | -7.89 |
| CCc1ccc(N(CC(=O)NC(C)(C)C)C(=O)CCC(=O)Nc2ccccn2)cc1 | inactive | 19.3 |
| COc1ccc(C2(C(=O)Nc3ccc(C(=O)N4CCOCC4)cc3)CCOCC2)cc1 | inactive | 6.9 |
| Cc1ccc(N=c2sc(C)c(C)n2C)cc1 | inactive | -18.9 |
| O=C(CSc1nnc(-c2ccccc2)o1)NC1CC1 | inactive | -4.73 |
| CC1(C)CSC(=NCCc2ccccc2)N1C(=O)c1ccc(C#N)cc1 | 1.3 µM (active) | -0.734 |
| COc1ccc(Cc2nc3ccc(C(=O)NCc4cc(C)no4)cc3o2)cc1OC | inactive | -13.7 |
| CCOc1ccc(NC(=O)Nc2cc(OCC(F)(F)F)cc(OCC(F)(F)F)c2)cc1 | 5.8 µM (active) | -25.7 |
| CCC(C)c1ccc(S(=O)(=O)N2CCN3CCCC3C2)cc1 (centres undefined) | inactive | -6.32 |
| CCNS(=O)(=O)c1ccc(Br)c(OC)c1 | 25.9 µM (active) | -59.3 |
| CC1CCCCN1C(=O)CSc1nnc2c(n1)[nH]c1ccc(F)cc12 (centres undefined) | inactive | 8.7 |
| COc1ccc(C(=O)O)cc1S(=O)(=O)Nc1cc(Cl)ccc1N1CCOCC1 | inactive | 11.4 |
| COc1ccc(NC(=O)N2CCCC(CCC(=O)N(C)CCc3ccccn3)C2)cc1 (centres undefined) | inactive | -4.81 |
| Cc1cccc(-c2nc3sc(C)cc3c(=O)o2)c1 | inactive | 1.66 |
| COc1ccc(CNC(=O)CC2(CC(=O)O)CCCCC2)cc1 | inactive | -16.2 |
| Cc1cc(C)c(OCCCCN(C)Cc2ccccc2)c(C)c1 | 7.31 µM (active) | -22 |
| CC(=O)N1CCCc2cc(S(=O)(=O)Nc3ccc(C)cc3C)ccc21 | inactive | 19.8 |
| CCN1CCCC(OC(=O)Nc2ccccc2)C1 (centres undefined) | inactive | -14.2 |
| COc1ccc(-c2cc(=O)c(C(=O)c3ccc(C)cc3)n[nH]2)cc1 | inactive | 14 |
| Cc1c(CNCCc2ccc(Cl)cc2)c(C(=O)O)c(C)n1Cc1ccccc1 | inactive |  |
